About 3,300 (8.5%) of roughly 39,000 compounds were called active. Shown is part of a subset that was picked to be rich in actives.

The record followed here is the antibiotic and cytotoxicity screens of Wong et al. (2023).

This experiment relates to HepG2. Briefly: cytotoxicity call (relative viability < 0.9). The following applies: 10 µM.
With `C[C@H]1CN([C@@H](C)CO)C(=O)c2cc(NS(=O)(=O)c3ccccc3)ccc2O[C@@H]1CN(C)C(=O)Nc1cccc2ccccc12`, the cytotoxicity call was “inactive”. As to `Cc1noc(C)c1NC(=O)N(C)C[C@@H]1Oc2ccc(NC(=O)Cn3cnnn3)cc2CC(=O)N([C@H](C)CO)C[C@@H]1C`, the cytotoxicity call was “inactive”. As to `COc1ccc(/C=C/C(=O)C=C(O)/C=C/c2ccc(OC)c(OC)c2)cc1OC`, the cytotoxicity call was “inactive”. As for `C[C@H]1CN([C@@H](C)CO)C(=O)c2cc(NC(=O)Nc3ccccc3)ccc2O[C@H]1CN(C)Cc1ccc(-c2ccccc2)cc1`, the cytotoxicity call is “inactive”. As for `NCCc1[nH]cnc1-c1cccs1`, the cytotoxicity call is “inactive”.

On to `CCO[C@@H]1OC(C(=O)N2CCN(Cc3ccccc3)CC2)=C[C@H](c2cn(C(C)=O)c3ccccc23)[C@H]1CCCOC(=O)NCCCCCC(=O)NO`, for which the cytotoxicity call was “inactive”. Take `CN1CCc2cccc3c2C1Cc1ccc(O)c(O)c1-3.Cl` (stereo not given): the cytotoxicity call was “active”.

Take `COc1ccc2c3c([nH]c2c1)[C@H](CO)N(Cc1cc(ccc1F)F)C[C@]13CCN(CC1)C(=O)CN(C)C`: the cytotoxicity call was “inactive”.

In the case of `CCNC(=O)[C@@H]1[C@@H](CO)[C@@H]2Cn3c(ccc(C4=CCCC4)c3=O)[C@H]1N2S(=O)(=O)c1cn(C)cn1`, the cytotoxicity call is “inactive”. Then `Cc1ccc(S(=O)(=O)Nc2ccc3c(c2)C(=O)N([C@H](C)CO)C[C@H](C)[C@H](CN(C)C(=O)Nc2ccc(F)cc2)OCCCC[C@H](C)O3)cc1`, with “inactive”; and `C[C@@H]1CCCCO[C@H](CN(C)Cc2ccc(C(=O)Nc3ccccc3N)cc2)[C@@H](C)CN([C@H](C)CO)C(=O)c2cc(NS(=O)(=O)c3cccs3)ccc2O1`, with “inactive”; and `C[C@@H]1CN([C@H](C)CO)C(=O)c2cc(NS(=O)(=O)c3ccc(F)cc3)ccc2O[C@@H](C)CCCCO[C@H]1CN(C)Cc1ccc2c(c1)OCO2`, with “inactive”. To `Cc1noc(C)c1S(=O)(=O)N(C)C[C@H]1Oc2ccc(NC(=O)Nc3ccccc3)cc2CC(=O)N([C@H](C)CO)C[C@@H]1C` belongs “inactive”. Then `C[C@H]1CN([C@@H](C)CO)C(=O)c2cc(NS(C)(=O)=O)ccc2O[C@H]1CN(C)S(C)(=O)=O`, with “inactive”.

Turning to `C[C@H](CO)N1C[C@H](C)[C@H](CN(C)C(=O)Nc2cccc3ccccc23)Oc2ccc(NC(=O)NC3CCCCC3)cc2CC1=O`, the cytotoxicity call was “inactive”. For the molecule `C[C@H]1CN([C@@H](C)CO)C(=O)Cc2cc(NC(=O)NC3CCCCC3)ccc2O[C@H]1CN(C)C(=O)Nc1ccc(C(F)(F)F)cc1`, the cytotoxicity call was “inactive”.

As to `Cc1noc(C)c1S(=O)(=O)N(C)C[C@@H]1OCCCC[C@@H](C)Oc2ccc(NC(=O)Nc3ccccc3)cc2C(=O)N([C@H](C)CO)C[C@H]1C`, the cytotoxicity call is “inactive”. To `COC(=O)C[C@@H]1CC[C@H]2[C@@H](COC[C@@H](O)CN2S(=O)(=O)c2ccccc2C)O1` belongs “inactive”; to `O=c1cc(-c2ccccc2)oc2c(O)c(O)ccc12`, “active”; to `CO[C@H](CN(C)C(=O)C1CCOCC1)[C@@H](C)CN(C(=O)Nc1ccc(C(F)(F)F)cc1)[C@@H](C)CO`, “inactive”.
